Test results published in PubChem BioAssay (NCI).
The panel holds about 79,000 compounds, 15% with a hit somewhere; the sample as a whole holds those more often. The source made the active and inactive calls. No stated cut-off is given here; in the data, active means growth inhibition above about 70%; inactive means the rest.

Columns and labels:
[1] = NCI Yeast Anticancer Drug Screen. Data for the rad52 strain (AID 147);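 further: 0% = growth of vehicle-treated control cultures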; details: S. cerevisiae rad52 mutant growth inhibition, stronger effect = higher value
Procedure, shortened: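 Yeast strain carrying a DNA damage repair alteration was exposed to test compounds. Growth inhibition was measured relative to vehicle-treated controls.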

[2] = NCI Yeast Anticancer Drug Screen. Data for the wt1 strain (AID 149);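 further: 0% = growth of vehicle-treated wt1 cultures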; details: S. cerevisiae wt1 strain (SPY 50644) growth inhibition, stronger effect = higher value
Procedure, shortened: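 Measured: growth of wt1 yeast under compound versus vehicle treatment, reported as inhibition.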

[3] = NCI Yeast Anticancer Drug Screen. Data for the rad50EPP+ strain (AID 151);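 further: 0% = growth of vehicle-treated control cultures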; details: S. cerevisiae rad50 mutant strain, stronger effect = higher value
Procedure, shortened: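 Yeast strain carrying rad50 alteration (rad50EPP+) exposed to compounds; growth inhibition measured relative to vehicle-treated controls.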

[4] = NCI Yeast Anticancer Drug Screen. Data for the mgt1 strain (AID 153); details: S. cerevisiae mgt1 mutant growth inhibition, stronger effect = higher value
Procedure, shortened: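 Yeast mgt1 strain (DNA repair/cell-cycle alteration panel) exposed to compounds; growth inhibition measured relative to vehicle-treated controls.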

[5] = NCI Yeast Anticancer Drug Screen. Data for the rad50 strain (AID 155);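 further: 0% = growth of vehicle-only cultures of the same strain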; details: S. cerevisiae rad50 strain growth inhibition, stronger effect = higher value
Procedure, shortened: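 Growth of the mutant yeast was measured after compound exposure and referenced to vehicle-treated cultures.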

[6] = NCI Yeast Anticancer Drug Screen. Data for the mec2-1 strain (AID 157); details: S. cerevisiae mec2-1 strain, stronger effect = higher value
Procedure, shortened: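 mec2-1 yeast strain, carrying an alteration in DNA damage repair or cell cycle control, was exposed to compounds; growth inhibition was measured relative to vehicle-treated controls.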

[7] = NCI Yeast Anticancer Drug Screen. Data for the rad14 strain (AID 159);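 further: 0% = growth of vehicle-treated control cultures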; details: S. cerevisiae rad14 strain growth inhibition, stronger effect = higher value
Procedure, shortened: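 Here, inhibition of yeast growth was measured after compound exposure, using a strain with a genetic defect in DNA damage repair and vehicle-treated cultures as the reference.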

[8] = NCI Yeast Anticancer Drug Screen. Data for the sgs1 mgt1 strain (AID 161);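 further: 0% = growth of cultures given vehicle only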; details: S. cerevisiae sgs1 mgt1 strain, stronger effect = higher value
Procedure, shortened: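 Percent growth inhibition was derived by comparing compound-exposed mutant yeast with vehicle-exposed cultures. The strain carries alterations in DNA damage repair.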

[9] = NCI Yeast Anticancer Drug Screen. Data for the CLN2oe strain (AID 163);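 further: 0% = growth of vehicle-only control cultures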; details: S. cerevisiae CLN2oe strain, stronger effect = higher value
Procedure, shortened: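 Yeast cells carrying a defined cell-cycle control alteration were exposed to test compounds. Growth inhibition was scored against vehicle-treated control cultures.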

[10] = NCI Yeast Anticancer Drug Screen. Data for the cln2 rad14 strain (AID 165);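 further: 0% = growth equal to vehicle treated cultures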; details: S. cerevisiae cln2 rad14 strain, stronger effect = higher value
Procedure, shortened: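 Yeast carrying cln2 and rad14 alterations (cell cycle control and DNA damage repair) were exposed to compounds. Growth inhibition was measured against vehicle-treated controls.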

[11] = NCI Yeast Anticancer Drug Screen. Data for the bub3 strain (AID 167); details: S. cerevisiae bub3 mutant strain, stronger effect = higher value
Procedure, shortened: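 Whole-cell yeast assay. The mutant strain was incubated with compounds, and growth inhibition was determined by comparison with vehicle-treated cells.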

[12] = NCI Yeast Anticancer Drug Screen. Data for the wt2 strain (AID 169);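 further: 0% = growth of vehicle-treated yeast cultures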; details: S. cerevisiae wt2 strain growth inhibition, stronger effect = higher value
Procedure, shortened: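 Yeast cells were exposed to test compounds, and growth inhibition was measured relative to vehicle-treated controls.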

[13] = NCI Yeast Anticancer Drug Screen. Data for the mlh1 strain (AID 171);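 further: 0% = growth of vehicle-treated control cultures of the same strain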; details: S. cerevisiae mlh1 strain growth inhibition, stronger effect = higher value
Procedure, shortened: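 Yeast carrying a defined genetic alteration in DNA damage repair or cell cycle control were exposed to test compounds. Growth inhibition was measured relative to vehicle-treated controls.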

[14] = NCI Yeast Anticancer Drug Screen. Data for the sgs1 strain (AID 173);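 further: 0% = growth of vehicle-only control cultures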; details: S. cerevisiae sgs1 mutant, stronger effect = higher value
Procedure, shortened: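 Yeast mutant strains carrying defined defects in DNA damage repair or cell cycle control were exposed to test compounds. Growth inhibition was scored against vehicle-treated controls.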

[15] = NCI Yeast Anticancer Drug Screen. Data for the mlh1 rad18 strain (AID 175); details: S. cerevisiae mlh1 rad18 strain growth inhibition, stronger effect = higher value
Procedure, shortened: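 Growth inhibition of the yeast strain was measured after compound exposure and expressed relative to vehicle-treated controls. The strain carries defined defects in DNA damage repair.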

[16] = NCI Yeast Anticancer Drug Screen. Data for the rad18 strain (AID 177); details: S. cerevisiae rad18 mutant growth inhibition, stronger effect = higher value
Procedure, shortened: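 Yeast carrying a defined DNA damage repair alteration were exposed to compounds. Growth inhibition was expressed relative to vehicle-treated controls.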

[17] = at 5.0 µM (retest, dose inferred, filed as 0.5)
[18] = at 50.0 µM (retest, dose inferred, filed as 5.0)

Measured: growth inhibition

CCC(=O)c1cc(C(=O)C(=S)SC)cc(C(=O)C(=S)SC)c1
active: [1]; at 11.0 µM 97% | [1]; at 33.0 µM 97% | [1]; at 100.0 µM 90% | [2]; at 11.0 µM 93% | [2]; at 33.0 µM 98% | [2]; at 100.0 µM 96% | [3]; at 11.0 µM 86% | [3]; at 33.0 µM 96% | [3]; at 100.0 µM 93% | [4]; at 11.0 µM 99% | [4]; at 33.0 µM 98% | [4]; at 100.0 µM 95% | [5]; at 11.0 µM 96% | [5]; at 33.0 µM 97% | [5]; [18] 96% | [5]; at 50.0 µM 85.4% | [5]; at 100.0 µM 89% | [6]; at 11.0 µM 98% | [6]; at 33.0 µM 98% | [6]; [18] 96% | [6]; at 50.0 µM 86.8% | [6]; at 100.0 µM 95% | [7]; at 11.0 µM 94% | [7]; at 33.0 µM 98% | [7]; at 100.0 µM 95% | [8]; [18] 96% | [8]; at 50.0 µM 85.3% | [9]; at 11.0 µM 96% | [9]; at 33.0 µM 98% | [9]; at 100.0 µM 91% | [10]; at 50.0 µM 88.7% | [11]; at 11.0 µM 98% | [11]; at 33.0 µM 98% | [11]; at 50.0 µM 86.7% | [11]; at 100.0 µM 91% | [12]; at 11.0 µM 98% | [12]; at 33.0 µM 98% | [12]; at 100.0 µM 94% | [13]; at 11.0 µM 98% | [13]; at 33.0 µM 96% | [13]; at 100.0 µM 93% | [14]; at 11.0 µM 98% | [14]; at 33.0 µM 98% | [14]; at 100.0 µM 95% | [15]; [18] 96% | [15]; at 50.0 µM 86.8% | [16]; at 11.0 µM 97% | [16]; at 33.0 µM 98% | [16]; at 100.0 µM 94%
inactive: [1]; at 1.2 µM 1% | [1]; at 3.7 µM 57% | [2]; at 1.2 µM -2% | [2]; at 3.7 µM 17% | [3]; at 1.2 µM 3% | [3]; at 3.7 µM 50% | [4]; at 1.2 µM -12% | [4]; at 3.7 µM 51% | [5]; at 1.2 µM 1% | [5]; at 3.7 µM 43% | [5]; [17] 30% | [6]; at 1.2 µM -9% | [6]; at 3.7 µM 36% | [6]; [17] 56% | [7]; at 1.2 µM 1% | [7]; at 3.7 µM 22% | [8]; [17] 22% | [9]; at 1.2 µM 28% | [9]; at 3.7 µM 69% | [10]; [17] -3% | [10]; [18] 37% | [11]; at 1.2 µM 6% | [11]; at 3.7 µM 44% | [11]; [17] 35% | [11]; [18] 68% | [12]; at 1.2 µM 19% | [12]; at 3.7 µM 59% | [13]; at 1.2 µM 0% | [13]; at 3.7 µM 40% | [14]; at 1.2 µM 27% | [14]; at 3.7 µM 62% | [15]; [17] 42% | [16]; at 1.2 µM -6% | [16]; at 3.7 µM 49%

OCc1ccccc1Cc1ccccc1
inactive: [1]; at 1.2 µM -4% | [1]; at 3.7 µM 0% | [1]; at 11.0 µM -2% | [1]; at 33.0 µM -3% | [1]; at 100.0 µM -3% | [2]; at 1.2 µM 0% | [2]; at 3.7 µM -1% | [2]; at 11.0 µM 0% | [2]; at 33.0 µM -2% | [2]; at 100.0 µM -7% | [3]; at 1.2 µM 2% | [3]; at 3.7 µM 2% | [3]; at 11.0 µM 8% | [3]; at 33.0 µM 12% | [3]; at 100.0 µM 30% | [4]; at 1.2 µM -3% | [4]; at 3.7 µM -5% | [4]; at 11.0 µM -2% | [4]; at 33.0 µM 12% | [4]; at 100.0 µM -10% | [5]; at 1.2 µM -1% | [5]; at 3.7 µM 0% | [5]; [17] 7% | [5]; at 11.0 µM -1% | [5]; at 33.0 µM -3% | [5]; [18] 21% | [5]; at 100.0 µM -6% | [6]; at 1.2 µM -1% | [6]; at 3.7 µM 2% | [6]; [17] -2% | [6]; at 11.0 µM -4% | [6]; at 33.0 µM -6% | [6]; [18] -17% | [6]; at 50.0 µM 53.4% | [6]; at 100.0 µM -6% | [7]; at 1.2 µM -1% | [7]; at 3.7 µM -1% | [7]; at 11.0 µM 0% | [7]; at 33.0 µM -2% | [7]; at 100.0 µM -3% | [8]; [17] 0% | [8]; [18] 50% | [8]; at 50.0 µM 60.5% | [9]; at 1.2 µM -7% | [9]; at 3.7 µM 0% | [9]; at 11.0 µM -2% | [9]; at 33.0 µM -5% | [9]; at 100.0 µM -7% | [10]; [17] 5% | [10]; [18] -2% | [10]; at 50.0 µM 32.9% | [11]; at 1.2 µM 2% | [11]; at 3.7 µM -1% | [11]; [17] 12% | [11]; at 11.0 µM 5% | [11]; at 33.0 µM 1% | [11]; [18] 40% | [11]; at 50.0 µM 65.8% | [11]; at 100.0 µM -9% | [12]; at 1.2 µM 0% | [12]; at 3.7 µM 0% | [12]; at 11.0 µM 0% | [12]; at 33.0 µM -2% | [12]; at 100.0 µM -7% | [13]; at 1.2 µM -1% | [13]; at 3.7 µM -1% | [13]; at 11.0 µM 0% | [13]; at 33.0 µM -2% | [13]; at 100.0 µM -3% | [14]; at 1.2 µM 0% | [14]; at 3.7 µM 2% | [14]; at 11.0 µM 2% | [14]; at 33.0 µM 1% | [14]; at 100.0 µM -1% | [15]; [17] 3% | [15]; [18] 63% | [16]; at 1.2 µM -1% | [16]; at 3.7 µM 0% | [16]; at 11.0 µM -16% | [16]; at 33.0 µM -2% | [16]; at 100.0 µM -6%
active: [5]; at 50.0 µM 87.9% | [15]; at 50.0 µM 79.6%
